# Reference: article PMC7862700, “An all-to-all approach to the identification of sequence-specific readers for epigenetic DNA modifications on cytosine”
# How the values were obtained:
# Assay in all cases: DAPPL (digital affinity profiling via proximity ligation, sequencing); 10 mM Tris-HCl pH 7.5, 50 mM NaCl, 1 mM DTT, 4% glycerol, room temperature, 30 min; GST-TFs on glutathione beads, 16-mer random dsDNA library, 0.1% formaldehyde crosslink after washing; high values mean tight binding
# [1] = target: T1, FEV (Homo sapiens, UniProt Q99581 1-238); conditions: protein: recombinant; tags: N-terminal GST; dsDNA, one strand shown
# T1 sequence: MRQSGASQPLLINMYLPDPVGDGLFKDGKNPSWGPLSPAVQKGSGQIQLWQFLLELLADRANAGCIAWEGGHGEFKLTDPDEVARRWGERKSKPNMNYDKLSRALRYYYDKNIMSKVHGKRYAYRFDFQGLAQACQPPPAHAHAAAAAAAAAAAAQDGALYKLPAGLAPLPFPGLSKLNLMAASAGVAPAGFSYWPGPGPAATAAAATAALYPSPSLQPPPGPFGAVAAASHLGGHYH
# How it was run: (§1)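 Beads coated with glutathione captured GST-fused human transcription factors that had been expressed in yeast, and the factors were then given DNA barcodes and pooled with a tag-only sample. The pools were incubated with 200 nmole of a random double-stranded 16-mer DNA library in Tris/NaCl/DTT/glycerol buffer for 30 min at room temperature, washed, crosslinked with 0.1% formaldehyde and proximity-ligated with BsaI/T4 ligase at 37 °C for 1 h. PCR amplification and Illumina NextSeq500 sequencing came last. Binding signal is each hexamer's read frequency for a factor divided by its frequency for the tag-only sample.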
# [2] = target: ETV5 (Homo sapiens, UniProt P41161 1-510); conditions: protein: recombinant; tags: N-terminal GST; dsDNA, one strand shown
# How it was run: as §1
# [3] = target: HSF1 (Homo sapiens, UniProt Q00613 1-529); conditions: protein: recombinant; tags: N-terminal GST; chain copies: 3; dsDNA, one strand shown
# How it was run: as §1
# [4] = target: T2, SPIC (Homo sapiens, UniProt Q8N5J4 1-248); conditions: protein: recombinant; tags: N-terminal GST; dsDNA, one strand shown
# T2 sequence: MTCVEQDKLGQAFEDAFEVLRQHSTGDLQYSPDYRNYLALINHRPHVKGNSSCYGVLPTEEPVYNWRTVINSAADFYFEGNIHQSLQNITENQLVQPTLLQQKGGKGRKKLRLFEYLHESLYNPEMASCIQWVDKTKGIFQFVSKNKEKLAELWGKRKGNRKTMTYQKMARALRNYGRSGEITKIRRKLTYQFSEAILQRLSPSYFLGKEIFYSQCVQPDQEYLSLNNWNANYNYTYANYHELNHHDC
# How it was run: as §1
# [5] = target: ELF4 (Homo sapiens, UniProt Q99607 1-663); conditions: protein: recombinant; tags: N-terminal GST; dsDNA, one strand shown
# How it was run: as §1
# [6] = target: T3, ELK4 (Homo sapiens, UniProt P28324-2 1-405); conditions: protein: recombinant; tags: N-terminal GST; dsDNA, one strand shown
# T3 sequence: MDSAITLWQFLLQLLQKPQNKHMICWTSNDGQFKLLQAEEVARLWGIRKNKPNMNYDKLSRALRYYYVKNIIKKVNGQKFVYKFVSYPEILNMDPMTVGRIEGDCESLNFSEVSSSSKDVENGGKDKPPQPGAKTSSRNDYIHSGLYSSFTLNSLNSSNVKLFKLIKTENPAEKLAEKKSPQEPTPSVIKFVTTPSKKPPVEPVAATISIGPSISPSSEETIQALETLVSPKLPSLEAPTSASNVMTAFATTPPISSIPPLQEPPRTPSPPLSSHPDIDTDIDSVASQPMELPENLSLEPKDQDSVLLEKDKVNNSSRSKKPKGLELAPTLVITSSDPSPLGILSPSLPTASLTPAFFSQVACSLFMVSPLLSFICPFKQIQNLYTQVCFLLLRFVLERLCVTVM
# How it was run: as §1
# [7] = target: T4, ETV2 (Homo sapiens, UniProt O00321 1-342); conditions: protein: recombinant; tags: N-terminal GST; dsDNA, one strand shown
# T4 sequence: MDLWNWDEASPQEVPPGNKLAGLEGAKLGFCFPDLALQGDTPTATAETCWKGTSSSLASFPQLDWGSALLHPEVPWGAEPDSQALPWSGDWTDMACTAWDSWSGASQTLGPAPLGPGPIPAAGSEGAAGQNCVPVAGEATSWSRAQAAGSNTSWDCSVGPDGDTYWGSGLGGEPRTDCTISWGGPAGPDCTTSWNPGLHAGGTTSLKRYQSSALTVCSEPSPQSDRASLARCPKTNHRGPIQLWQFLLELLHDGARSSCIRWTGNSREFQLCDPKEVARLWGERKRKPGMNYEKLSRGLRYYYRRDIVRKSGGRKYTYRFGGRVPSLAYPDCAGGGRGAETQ
# How it was run: as §1
# [8] = target: T5, ELF3 (Homo sapiens, UniProt P78545 1-371); conditions: protein: recombinant; tags: N-terminal GST; dsDNA, one strand shown
# T5 sequence: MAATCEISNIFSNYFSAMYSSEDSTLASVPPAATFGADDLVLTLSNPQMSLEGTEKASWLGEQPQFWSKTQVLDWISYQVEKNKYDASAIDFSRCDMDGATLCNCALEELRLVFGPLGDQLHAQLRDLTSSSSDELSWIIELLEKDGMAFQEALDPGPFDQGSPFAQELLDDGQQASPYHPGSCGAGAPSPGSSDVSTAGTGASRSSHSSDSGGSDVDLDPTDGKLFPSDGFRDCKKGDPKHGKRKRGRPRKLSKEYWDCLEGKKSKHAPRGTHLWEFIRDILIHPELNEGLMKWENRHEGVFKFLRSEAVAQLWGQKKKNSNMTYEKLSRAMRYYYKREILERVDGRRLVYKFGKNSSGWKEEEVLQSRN
# How it was run: as §1
# [9] = target: CRX (Homo sapiens, UniProt O43186 1-299); conditions: protein: recombinant; tags: N-terminal GST; dsDNA, one strand shown
# How it was run: as §1
# [10] = target: ETV1 (Homo sapiens, UniProt P50549 1-477); conditions: protein: recombinant; tags: N-terminal GST; dsDNA, one strand shown
# How it was run: as §1
# Chain of ETV1 (P50549 whole entry): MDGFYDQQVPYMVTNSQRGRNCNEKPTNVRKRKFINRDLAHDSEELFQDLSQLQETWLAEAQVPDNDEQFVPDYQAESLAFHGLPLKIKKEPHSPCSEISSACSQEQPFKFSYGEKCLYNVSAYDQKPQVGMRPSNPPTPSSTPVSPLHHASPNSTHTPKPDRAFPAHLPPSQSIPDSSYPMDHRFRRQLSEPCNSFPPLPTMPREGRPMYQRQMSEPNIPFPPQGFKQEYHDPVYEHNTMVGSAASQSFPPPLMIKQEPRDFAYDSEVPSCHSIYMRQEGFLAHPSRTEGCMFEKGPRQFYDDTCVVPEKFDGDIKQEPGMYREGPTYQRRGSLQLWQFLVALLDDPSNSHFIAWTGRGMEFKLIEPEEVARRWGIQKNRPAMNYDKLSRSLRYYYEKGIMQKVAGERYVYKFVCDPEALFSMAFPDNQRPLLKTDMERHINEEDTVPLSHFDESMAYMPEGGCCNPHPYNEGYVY
# Chain of ELF4 (Q99607 whole entry): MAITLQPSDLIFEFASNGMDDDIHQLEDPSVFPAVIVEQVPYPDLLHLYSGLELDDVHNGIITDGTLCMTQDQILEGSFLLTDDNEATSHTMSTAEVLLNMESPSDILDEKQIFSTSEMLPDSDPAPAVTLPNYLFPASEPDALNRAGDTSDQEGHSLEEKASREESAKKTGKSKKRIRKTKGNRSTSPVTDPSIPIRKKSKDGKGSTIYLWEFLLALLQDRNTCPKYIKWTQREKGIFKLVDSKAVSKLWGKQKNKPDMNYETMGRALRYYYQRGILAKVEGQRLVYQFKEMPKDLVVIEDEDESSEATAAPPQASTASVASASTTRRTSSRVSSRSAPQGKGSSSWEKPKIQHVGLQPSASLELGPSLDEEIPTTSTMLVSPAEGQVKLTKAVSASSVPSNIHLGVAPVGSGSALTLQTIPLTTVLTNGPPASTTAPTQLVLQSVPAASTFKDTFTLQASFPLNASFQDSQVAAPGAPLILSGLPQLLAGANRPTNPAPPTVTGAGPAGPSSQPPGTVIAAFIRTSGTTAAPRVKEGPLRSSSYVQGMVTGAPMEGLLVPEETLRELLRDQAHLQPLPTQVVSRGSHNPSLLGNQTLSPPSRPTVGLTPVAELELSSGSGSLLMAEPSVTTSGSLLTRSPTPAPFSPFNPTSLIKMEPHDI
# Chain of HSF1 (Q00613 whole entry): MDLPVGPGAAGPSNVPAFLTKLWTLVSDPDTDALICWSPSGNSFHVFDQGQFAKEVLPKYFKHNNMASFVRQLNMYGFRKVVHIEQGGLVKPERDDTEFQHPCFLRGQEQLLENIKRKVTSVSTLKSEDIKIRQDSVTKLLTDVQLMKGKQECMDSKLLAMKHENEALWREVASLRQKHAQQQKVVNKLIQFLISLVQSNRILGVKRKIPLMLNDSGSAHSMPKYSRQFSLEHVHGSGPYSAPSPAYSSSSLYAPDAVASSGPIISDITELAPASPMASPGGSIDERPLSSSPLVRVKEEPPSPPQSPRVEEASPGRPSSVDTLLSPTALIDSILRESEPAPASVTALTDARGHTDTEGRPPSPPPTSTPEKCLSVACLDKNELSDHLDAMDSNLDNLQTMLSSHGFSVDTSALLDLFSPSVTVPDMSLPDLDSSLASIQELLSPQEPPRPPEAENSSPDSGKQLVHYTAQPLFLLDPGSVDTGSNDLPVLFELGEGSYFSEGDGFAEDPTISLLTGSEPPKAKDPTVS
# Chain of ETV5 (P41161 whole entry): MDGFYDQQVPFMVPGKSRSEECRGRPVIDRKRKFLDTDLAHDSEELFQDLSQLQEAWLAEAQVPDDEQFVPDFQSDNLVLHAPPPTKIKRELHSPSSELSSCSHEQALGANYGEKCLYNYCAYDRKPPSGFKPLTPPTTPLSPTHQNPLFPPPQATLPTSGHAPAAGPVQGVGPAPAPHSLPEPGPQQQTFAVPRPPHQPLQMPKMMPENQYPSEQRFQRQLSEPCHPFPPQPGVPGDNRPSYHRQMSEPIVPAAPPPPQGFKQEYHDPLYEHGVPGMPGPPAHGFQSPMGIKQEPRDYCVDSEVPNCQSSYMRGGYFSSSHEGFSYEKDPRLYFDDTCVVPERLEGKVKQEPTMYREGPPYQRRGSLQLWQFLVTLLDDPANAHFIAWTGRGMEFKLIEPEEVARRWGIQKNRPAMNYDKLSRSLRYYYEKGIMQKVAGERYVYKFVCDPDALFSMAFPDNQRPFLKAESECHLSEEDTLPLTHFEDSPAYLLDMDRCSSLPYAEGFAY
# Chain of CRX (O43186 whole entry): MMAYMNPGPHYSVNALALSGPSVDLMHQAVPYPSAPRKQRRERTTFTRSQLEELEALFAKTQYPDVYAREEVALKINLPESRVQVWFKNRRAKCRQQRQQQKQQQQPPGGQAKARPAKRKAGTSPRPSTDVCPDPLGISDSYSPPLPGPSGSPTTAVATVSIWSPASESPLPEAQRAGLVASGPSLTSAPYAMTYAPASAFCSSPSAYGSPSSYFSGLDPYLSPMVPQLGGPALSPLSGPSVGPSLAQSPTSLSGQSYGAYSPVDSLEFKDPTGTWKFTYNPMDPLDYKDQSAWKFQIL
sequence,measurement,setting,value
AATTGA,binding signal,[1],"1.11 fold enrichment (6-mer frequency, TF over GST control)"
same,binding signal,[2],"1.22 fold enrichment (6-mer frequency, TF over GST control)"
same,binding signal,[3],"1.05 fold enrichment (6-mer frequency, TF over GST control)"
same,binding signal,[4],"1.1 fold enrichment (6-mer frequency, TF over GST control)"
same,binding signal,[5],"1.18 fold enrichment (6-mer frequency, TF over GST control)"
same,binding signal,[6],"1.18 fold enrichment (6-mer frequency, TF over GST control)"
same,binding signal,[7],"1.18 fold enrichment (6-mer frequency, TF over GST control)"
same,binding signal,[8],"1.3 fold enrichment (6-mer frequency, TF over GST control)"
same,binding signal,[9],"1.1 fold enrichment (6-mer frequency, TF over GST control)"
same,binding signal,[10],"1.21 fold enrichment (6-mer frequency, TF over GST control)"
